Measured values: PubChem BioAssay AID1159580 (chemical genetic matrix, 2015)
Values joined by “and” are separate entries in the source; they are usually repeats but may differ in a detail not shown here. Equal values may be shown once. The campaign covered roughly 5,500 compounds. About 2,000 (36%) were called active. Inconclusive results (about 18%) are left out. Rule as the data show it: active = normalized growth mostly below about 0.91 (no sharp cut-off); inconclusive = no clear call, values can overlap the other calls; inactive = mostly above about 0.92. The list shows a part of the results.

Assay: chemical genetic growth profiling, strain panel (AID 1159580);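 also: tested at 20 µM; growth read once vehicle control cultures reached saturation at 30 °C; 1 = growth at the plate median or of vehicle wells; lower values mean less growth of the strain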
Details: S. cerevisiae deletion strains, growth OD

Measured: normalized growth

NC(=O)c1ccc([N+](=O)[O-])cc1Cl
inactive: locus YAL013W, strain DEP1, stronger effect = lower value 0.983 | locus YAL021C, strain ccr4, stronger effect = lower value 0.97 | locus YAL026C, strain drs2, stronger effect = lower value 0.968 | locus YAL030W, strain snc1, stronger effect = lower value 0.997 | locus YBL061C, strain skt5, stronger effect = lower value 0.983 | locus YBR009C, strain hhf1, stronger effect = lower value 0.953 | locus YBR021W, strain FUR4, stronger effect = lower value 1.02 | locus YBR023C, strain chs3, stronger effect = lower value 0.985 | locus YBR171W, strain sec66, stronger effect = lower value 0.981 | locus YBR229C, strain ROT2, stronger effect = lower value 0.95 | locus YBR231C, strain swc5, stronger effect = lower value 1.01 | locus YBR279W, strain paf1, stronger effect = lower value 0.988 | locus YCL011C, strain gbp2, stronger effect = lower value 0.929 | locus YCL016C, strain dcc1, stronger effect = lower value 0.951 | locus YCL029C, strain bik1, stronger effect = lower value 0.977 | locus YCL069W, strain vba3, stronger effect = lower value 0.984 | locus YCR088W, strain abp1, stronger effect = lower value 0.994 | locus YDL005C, strain med2, stronger effect = lower value 0.985 | locus YDL035C, strain GPR1, stronger effect = lower value 0.98 | locus YDL040C, strain nat1, stronger effect = lower value 0.992 | locus YDL074C, strain BRE1, stronger effect = lower value 0.956 | locus YDL101C, strain DUN1, stronger effect = lower value 0.943 | locus YDL134C, strain PPH21, stronger effect = lower value 0.982 | locus YDL185W, strain tfp1, stronger effect = lower value 0.981 | locus YDL192W, strain arf1, stronger effect = lower value 0.982 | locus YDR001C, strain nth1, stronger effect = lower value 0.965 | locus YDR069C, strain doa4, stronger effect = lower value 0.971 | locus YDR101C, strain arx1, stronger effect = lower value 0.991 | locus YDR137W, strain rgp1, stronger effect = lower value 0.929 | locus YDR150W, strain NUM1, stronger effect = lower value 0.965 | locus YDR159W, strain sac3, stronger effect = lower value 0.931 | locus YDR162C, strain NBP2, stronger effect = lower value 0.945 | locus YDR195W, strain ref2 1.02 | locus YDR297W, strain sur2, stronger effect = lower value 0.978 | locus YDR318W, strain mcm21, stronger effect = lower value 0.995 | locus YDR334W, strain swr1, stronger effect = lower value 0.979 | locus YDR335W, strain msn5, stronger effect = lower value 0.981 | locus YDR388W, stronger effect = lower value 0.984 | locus YDR392W, strain spt3, stronger effect = lower value 0.942 | locus YDR502C, strain sam2, stronger effect = lower value 0.973 | locus YEL003W, strain gim4, stronger effect = lower value 1.01 | locus YEL037C, strain rad23, stronger effect = lower value 0.983 | locus YEL061C, strain CIN8 (second series), stronger effect = lower value 0.979 | locus YEL061C, strain CIN8, stronger effect = lower value 0.976 | locus YER015W, strain faa2, stronger effect = lower value 0.988 | locus YER016W, strain bim1, stronger effect = lower value 0.969 | locus YER110C, stronger effect = lower value 0.978 | locus YER111C, strain swi4, stronger effect = lower value 0.988 | locus YER155C, strain BEM2 (second series), stronger effect = lower value 1.05 | locus YER155C, strain BEM2, stronger effect = lower value 0.984 | locus YER167W, strain BCK2, stronger effect = lower value 0.978 | locus YFR010W, strain ubp6, stronger effect = lower value 0.975 | locus YGL078C, strain dbp3, stronger effect = lower value 0.965 | locus YGL086W, strain mad1, stronger effect = lower value 0.998 | locus YGL167C, strain pmr1, stronger effect = lower value 0.978 | locus YGL173C, strain kem1, stronger effect = lower value 0.99 | locus YGL227W, strain vid30, stronger effect = lower value 0.991 | locus YGL240W, strain doc1, stronger effect = lower value 0.995 | locus YGL248W, strain PDE1, stronger effect = lower value 0.973 | locus YGL253W, strain hxk2, stronger effect = lower value 0.971 | locus YGR078C, strain PAC10, stronger effect = lower value 0.979 | locus YGR135W, strain pre9, stronger effect = lower value 0.971 | locus YGR229C, strain SMI1, stronger effect = lower value 0.974 | locus YGR252W, strain gcn5, stronger effect = lower value 1 | locus YHR013C, strain ard1, stronger effect = lower value 0.936 | locus YHR027C, strain rpn1, stronger effect = lower value 0.968 | locus YHR030C, strain SLT2, stronger effect = lower value 0.985 and 0.977 | locus YHR079C, strain IRE1 (second series), stronger effect = lower value 0.977 | locus YHR079C, strain IRE1, stronger effect = lower value 0.974 | locus YHR094C, strain hxt1, stronger effect = lower value 0.989 | locus YHR129C, strain ARP1, stronger effect = lower value 0.997 | locus YHR142W, strain chs7, stronger effect = lower value 0.982 | locus YHR200W, strain rpn10, stronger effect = lower value 0.981 | locus YIL066C, strain RNR3, stronger effect = lower value 0.976 | locus YIL073C, strain SPO22, stronger effect = lower value 0.95 | locus YIL125W, strain kgd1, stronger effect = lower value 0.989 | locus YIR030C, strain dcg1, stronger effect = lower value 0.972 | locus YJL092W, strain hpr5, stronger effect = lower value 0.988 | locus YJL095W, strain BCK1 (second series), stronger effect = lower value 0.969 | locus YJL095W, strain BCK1, stronger effect = lower value 0.995 and 0.957 | locus YJL115W, strain asf1, stronger effect = lower value 0.986 | locus YJL129C, strain trk1, stronger effect = lower value 1.02 | locus YJL134W, strain LCB3, stronger effect = lower value 0.975 | locus YJL154C, strain vps35, stronger effect = lower value 0.98 | locus YJL164C, strain tpk1, stronger effect = lower value 0.933 | locus YJL166W, strain qcr8, stronger effect = lower value 1.01 | locus YJL168C, strain set2, stronger effect = lower value 0.982 | locus YJL187C, strain SWE1 (second series), stronger effect = lower value 0.972 | locus YJR043C, strain POL32, stronger effect = lower value 0.993 | locus YJR066W, strain TOR1, stronger effect = lower value 0.944 | locus YJR075W, strain HOC1, stronger effect = lower value 0.969
